Only some compounds are listed: those with a hit (about 1.2% of all), similar ones and a draw of the others.
PI4K2A block – qHTS for small molecular inhibitors of PI4K2A; Phosphatidylinositol 4-kinase type 2-alpha (Homo sapiens), Q9BTU6; purified PI4K2A, ADP-Glo luminescence, 1 h; active compounds read low; activity change, negative = inhibition, % at 76.9 µM; actives 0.13% (n = 420,000); in the data active = activity change below about -50%; inconclusive = mostly about -30% to -49%
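ADP-Glo luminescence measured ADP generated by PI4K2A enzyme (4 ug/mL before mixing) with 1.2 mM PI substrate (pre-mix) and 300 microM ATP (pre-mix). Tris pH7.5 buffer with MgCl2, Triton X-100; 1 h reaction at ambient temperature.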
PI5P4K alpha inh – qHTS for Inhibitors of phosphatidylinositol 5-phosphate 4-kinase (PI5P4K) | PI5P4Kalpha enzyme, ADP-Glo luminescence, 60 min; active compounds read low | max response, % | actives 1.2% (n = 330,000); active = max response of -50% or lower; inconclusive = between -30% and -50%; inactive = -30% or higher; also: value at the top dose of about 77 µM
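Reactions run in 0.038 M HEPES pH 7.4, 0.28 mM EGTA, 0.1% CHAPS and 5% DMSO, with PI5P4Kalpha, substrate, compound and 5 microM ATP final, one hour at room temperature. Readout is ADP-Glo luminescence.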
RGS12 GoLoco inh – qHTS Assay for Inhibitors of RGS12 GoLoco Motif Activity (Red Fluorophore). Guanine nucleotide-binding protein G(i) subunit alpha-1 (Homo sapiens), P63096. Gai1:RGS12 GoLoco peptide FP, rhodamine, 10 min. Potency, µM (top dose mostly 61.6 µM), hits mostly inhibitors. actives 0.44% (n = 230,000); active = well fitted inhibition curve with a large enough effect, not every such curve was filed as active; inactive = no such curve, though single readings can be large or run the other way; also: nearly all actives have a fitted effect of over 30% in size
Pin1 inhibitor – qHTS Assay to Find Inhibitors of Pin1; Peptidyl-prolyl cis-trans isomerase NIMA-interacting 1 (Homo sapiens), Q13526; Potency, µM (doses to about 115 µM), most hits filed as inhibitors; Pin1 FP peptide displacement, HiFluor488, 10 min; actives 0.009% (n = 390,000); active = well fitted inhibition curve with a large enough effect in the polarisation, with a control signal flat, not every such curve was filed as active; inconclusive = small, poorly fitted or top-dose-only effect, or effect the other way, or a change in a side signal; inactive = no such curve, though single readings can be large or run the other way; the % refers to the polarisation
Target sequence (Q13526 whole entry, looked up): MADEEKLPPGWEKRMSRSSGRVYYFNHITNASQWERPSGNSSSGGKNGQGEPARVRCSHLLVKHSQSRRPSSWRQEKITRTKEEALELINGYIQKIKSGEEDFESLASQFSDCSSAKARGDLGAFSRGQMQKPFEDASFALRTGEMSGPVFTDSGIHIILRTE
KAT2A inh – qHTS Assay for Inhibitors of GCN5L2. actives 0.21% (n = 390,000). Potency, µM (top dose mostly 58.9 µM), most hits filed as inhibitors. GCN5L2 HAT assay, ThioGlo1 CoA-SH fluorescence
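qHTS, 1536-well. 20nM enzyme, pH 7.5 HEPES/EDTA/Tween-20 buffer; 15 min compound preinc., RT. Start: 75uM H3(1-25), 70uM AcCoA, 50uM ThioGlo1. Read Ex340/Em540 at t=0 (autofluorescence flag) and t=20 min.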
PGK inhibitor – qHTS Assay to Find Inhibitors of Phosphoglycerate Kinase. Potency, µM (series often up to 57.5 µM), most hits filed as inhibitors. AID 602233, 2012. PGK/GAPDH coupled, Kinase-Glo luminescence, 60 min. actives 0.043% (n = 380,000). Phosphoglycerate kinase, glycosomal (Trypanosoma brucei brucei), P07378; also: nearly all actives have a fitted effect of over 60% in size
Target sequence (P07378 whole entry, looked up): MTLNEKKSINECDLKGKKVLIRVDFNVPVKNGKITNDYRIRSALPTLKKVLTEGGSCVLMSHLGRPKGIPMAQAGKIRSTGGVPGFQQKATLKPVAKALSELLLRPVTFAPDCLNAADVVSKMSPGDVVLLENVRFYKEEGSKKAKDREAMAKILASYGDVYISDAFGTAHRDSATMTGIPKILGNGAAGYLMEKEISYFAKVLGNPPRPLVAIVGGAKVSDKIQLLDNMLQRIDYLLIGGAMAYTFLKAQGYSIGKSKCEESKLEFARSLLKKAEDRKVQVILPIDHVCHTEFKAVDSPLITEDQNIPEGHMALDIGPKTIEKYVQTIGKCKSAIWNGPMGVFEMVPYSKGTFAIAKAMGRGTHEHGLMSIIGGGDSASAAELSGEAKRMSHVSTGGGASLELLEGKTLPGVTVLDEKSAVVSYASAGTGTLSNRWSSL
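Recombinant glycosomal PGK reaction used 1,3-bisphosphoglycerate generated in-well by GAPDH (100nM final) in 100mM TEA pH 7.6, 5mM MgCl2, 0.01% Tween-20. After 60 minutes at room temperature, ATP was read by Kinase-Glo Plus luminescence end-point.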
ADP-Glo counter – qHTS for Inhibitors of PI5P4K: ADP-Glo counter assay; ADP-Glo detection counter-screen, luciferase luminescence, no enzyme; 1,100 tested, under 10 active; Potency, µM (series often up to 76.9 µM), actives largely listed as inhibitors; AID 743285, 2014; shares compounds with PI5P4K alpha inh
Of the large screens only hits and unclear results are named; the others gave an inactive call (follow-up assays come after a bar, where shown). Unless noted, calls follow the shape of the dose curve; as a rule, active = well fitted curve in the direction sought with a large enough effect; inconclusive = small, poorly fitted or top-dose-only effect, or another doubt; inactive = no such curve, though single readings can be large; an effect the other way counts as inactive or inconclusive.

c1ccc(-c2nc(-c3ccccn3)no2)cc1	PI4K2A block inconclusive (no result: PI5P4K alpha inh, PGK inhibitor)
COc1cccc(Nc2nnc(SCC(=O)Nc3sccc3C(N)=O)s2)c1	PI5P4K alpha inh -52 | ADP-Glo counter inactive
CCN(CC)S(=O)(=O)c1ccc(C(=O)Nc2nnc(NC(=S)Nc3ccccc3)s2)cc1	PI5P4K alpha inh -59 | ADP-Glo counter inactive
CCCn1c(N)c(N(CCOC)C(=O)c2cc(-c3ccco3)nc3ccccc23)c(=O)[nH]c1=O	PI5P4K alpha inh -52 (no result: RGS12 GoLoco inh) | ADP-Glo counter inactive
O=C(O)COc1ccccc1/C=N/Nc1ccc(S(=O)(=O)Nc2ccc(Cl)cc2)cc1[N+](=O)[O-]	KAT2A inh inconclusive, PGK inhibitor inconclusive (no result: Pin1 inhibitor)
CC1=NN2C(=N)/C(=C\c3cc(C)n(-c4cccc(C)c4)c3C)C(=O)N=C2S1	none
O=C(O)c1ccc2c(=O)[nH]c(CCl)nc2c1	PI5P4K alpha inh -59 | ADP-Glo counter inactive
O=C(Nc1cccc2cccnc12)c1csc(COCCO)n1	none (no result: RGS12 GoLoco inh, Pin1 inhibitor, KAT2A inh, PGK inhibitor) | ADP-Glo counter inactive
CCN(CC)S(=O)(=O)c1cc(C(=O)O)c(Cl)cc1Cl	none
CC(C)Oc1ccc(C(=O)Nc2nonc2-c2ccc(OC(C)C)cc2)cc1	none (no result: PI5P4K alpha inh, RGS12 GoLoco inh)
CCCc1cc(=O)oc2cc(C)c(CN3CCCC3)c(O)c12	PI4K2A block inconclusive, PI5P4K alpha inh -81, Pin1 inhibitor inconclusive, KAT2A inh inconclusive | ADP-Glo counter inactive
CCc1nnc(NC(=O)c2ccc(S(C)(=O)=O)cc2)s1	PI5P4K alpha inh -53 | ADP-Glo counter inactive
C=CCSC1=N/C(=C\c2sccc2C)C(=O)S1	none (no result: PI5P4K alpha inh)
COCCCN(C(=O)c1cc(-c2ccco2)nc2ccccc12)c1c(N)n(Cc2ccccc2)c(=O)[nH]c1=O	PI5P4K alpha inh -68, Pin1 inhibitor inconclusive (no result: RGS12 GoLoco inh) | ADP-Glo counter inactive
C#CCOCCOCCOCCNc1nc(N2CCN(C(=O)CCCCCCCCCCNC(=O)[C@H]([C@@H](C)CC)n3cc(CCCCCN)nn3)CC2)nc(N2CCN(C(=O)CCCCCCCCCCNC(=O)[C@@H]([C@H](C)CC)n3cc(CCCCCN)nn3)CC2)n1	none (no result: PI4K2A block, PI5P4K alpha inh, RGS12 GoLoco inh, Pin1 inhibitor, PGK inhibitor)
CCCNC(=O)C1(C)CCCN(C(=O)c2cc(C)nn2C(C)(C)C)C1 (stereo unspecified)	PI5P4K alpha inh -71 (no result: RGS12 GoLoco inh, Pin1 inhibitor, KAT2A inh, PGK inhibitor) | ADP-Glo counter inactive
Clc1cc(NCc2ccccc2)ncn1	none (no result: RGS12 GoLoco inh)
O=C(Nc1ccc2c(c1)OCCO2)c1ccccc1F	PI5P4K alpha inh -52 | ADP-Glo counter inactive
NC(=O)COc1ccc(-n2cnnn2)cc1	PI5P4K alpha inh -70, Pin1 inhibitor inconclusive | ADP-Glo counter inactive
Cc1cc(C)c(NC(=O)OCCN2CCOCC2)c(C)c1	PI5P4K alpha inh -63 | ADP-Glo counter inactive
CCCCC1Cc2[nH][nH]c(=O)c2C(c2ccc(F)cc2)O1 (stereo unspecified)	PI5P4K alpha inh -51 (no result: RGS12 GoLoco inh, Pin1 inhibitor, KAT2A inh, PGK inhibitor) | ADP-Glo counter inactive
O=C(Nc1ccc(F)cc1F)c1c(C(F)(F)F)ccnc1Oc1cccc(C(F)(F)F)c1	Pin1 inhibitor inconclusive
CC1CCCCC1NC(=O)COC(=O)c1c2c(nc3ccccc13)/C(=C\c1ccco1)CC2 (stereo unspecified)	PI4K2A block -67, PI5P4K alpha inh -74 (no result: RGS12 GoLoco inh, Pin1 inhibitor, KAT2A inh) | ADP-Glo counter inactive
Oc1ccccc1-c1nc2cnccn2c1Nc1ccc2c(c1)OCCO2	none (no result: PI5P4K alpha inh, PGK inhibitor)
COCCN(C(=O)COC(=O)Cc1coc2cc3c(cc12)CCC3)c1c(N)n(Cc2ccccc2)c(=O)[nH]c1=O	PI5P4K alpha inh -50 (no result: RGS12 GoLoco inh) | ADP-Glo counter inactive
CCc1nnc(NC(=O)c2ccc(S(=O)(=O)N3CCCC3)cc2)s1	none (no result: RGS12 GoLoco inh)
CCc1cc(=O)oc2cc(C)c(CN3CCCCC3)c(O)c12	PI4K2A block inconclusive, PI5P4K alpha inh -64, Pin1 inhibitor inconclusive | ADP-Glo counter inactive
